Measured values reported in PubChem BioAssay.
A number with no mark means an inactive call. How the calls were made is not given here.

Assay: blockers of DNA damage checkpoint Chk1 activation – imaging, HeLa, hydroxyurea, phospho-Chk1 nuclear intensity, primary screen (AID 1187); further: test concentration not given here
Settings: hydroxyurea-induced phospho-Chk1 immunofluorescence imaging, higher = more signal

Row | Compound | z-score
1 | COC(=O)c1c(CC[C@@H](CO)NC(=O)N2CCC[C@H]2Cn2cc(Cc3ccccc3)nn2)oc(C(C)=O)c1C(=O)OC | -0.522
2 | O=C(NCc1ccccc1)[C@@H]1c2ccccc2C(=O)N(Cc2ccccc2C(F)(F)F)[C@H]1c1ccc(CO)cc1 | -0.841
3 | O=C(NCCCCCNC(=O)/C(Cc1ccccc1)=N/O)OCc1ccccc1 | 0.238
4 | C=C[C@@H](COC(C)=O)N(C(=O)OC(C)(C)C)S(=O)(=O)c1ccc(Br)cc1 | -0.474
5 | CCOC(=O)C[C@H]1[C@H](OC(=O)c2ccccc2-c2ccccc2)[C@@H](NC(=O)c2ccc(-c3ccccc3)cc2)c2cc(OCCCO)ccc2N1C(=O)c1ccc2ccccc2n1 | -0.0265
6 | CCOC(=O)C[C@H]1[C@H](OC(=O)c2cc3ccccc3oc2=O)[C@@H](NC(=O)Cc2ccc(OC)cc2)c2cc(OCCCO)ccc2N1C(=O)c1ccc2ccccc2n1 | 0.203
7 | O=C1O[C@H](c2ccccc2)[C@H](c2ccccc2)N2[C@H]1[C@@H](C(=O)Nc1nc3ccccc3s1)[C@]1(C(=O)Nc3ccc(C#CC4(O)CCCCCC4)cc31)[C@H]2c1ccccc1OCCO | 0.976
8 | COC(=O)[C@@]1(Cc2ccccc2N=[N+]=[N-])N=C(c2ccc(OCCCO)cc2)O[C@H]1c1ccccc1N=[N+]=[N-] | -0.267
9 | CC(c1ccccc1)C(O)C1C=CC2C(=O)N(c3ccccc3)C(=O)C2N1Nc1ccc([N+](=O)[O-])cc1 (stereo unspecified) | 0.104
10 | CN1C(=O)C2C=CC(C(O)c3ccc(F)cc3)N(Nc3ccccc3)C2C1=O (stereo unspecified) | -0.232
11 | CCCC[C@@H]1C[C@H]1[C@@H](NC(=O)Cc1ccccc1)c1ccc(-c2ccccc2)cc1 | -0.541
12 | O=C1C[C@@](C(=O)NCCN2CCOCC2)(c2ccc([N+](=O)[O-])cc2)[C@@H](c2ccc(CO)cc2I)N1C1CCCCC1 | 0.245
13 | COC(=O)[C@@]1(Cc2ccc(F)cc2)[C@H]2c3cc(C(=O)N4CCCC4)n(CCc4ccc(O)c(O)c4)c3C[C@H]2CN1C(=O)c1ccccc1 | 0.303
14 | COC(=O)C(CC#Cc1ccc2c(c1)[C@]1(C(=O)N2)[C@H](c2ccccc2OCCO)N2[C@H](c3ccccc3)[C@H](c3ccccc3)OC(=O)[C@H]2[C@@H]1C(=O)NC[C@H](O)c1ccccc1)C(=O)OC | -0.553
15 | COc1ccc(-c2nc(-c3ccccc3)c3c(c2C)CO[Si]3(C(C)C)C(C)C)cn1 | 0.126
16 | C=CCC(OC(C)=O)[C@@H]1[C@@H](N(Cc2cc3ccccc3o2)C(=O)c2ccc(C)cc2)c2cc(OCCCO)ccc2N1C(=O)Cc1ccc(OC)cc1 (stereo partly specified) | -0.601
17 | COc1ccc([Si](C)(C)[C@@H]2[C@@H](CC(=O)N(CCO)Cc3ccccc3)O[C@]3(C(=O)N(c4ccccc4)c4ccccc43)[C@H]2C)cc1 | -0.327
18 | O=C1OCC=C[C@H]2OC34C=CCN(c5ccc(Cl)cc5)C(=O)[C@H]3N(CCO)C(=O)[C@@H]4[C@@H]12 (stereo partly specified) | -0.457

Row | Compound | z-score
19 | O=C1OCCC=C[C@H]2OC34C=CCN(Cn5nnc6ccccc65)C(=O)[C@H]3N(CCCCCCO)C(=O)[C@@H]4C12 (stereo partly specified) | -0.21
20 | CC(C)(C)N1CC=CC23O[C@@H]4C=CCOC(=O)[C@@H]4[C@H]2C(=O)N(CCCCCCO)[C@@H]3C1=O (stereo partly specified) | -0.43
21 | [N-]=[N+]=NCc1ccccc1[C@H]1OC(c2ccc(OCCCO)cc2)=N[C@@]1(CCS(=O)(=O)c1ccccc1)C(=O)NCC(O)CO (stereo partly specified) | 0.0231
22 | C=C(/C(=C/C[C@H](OC(C)=O)c1cccc(OCCO)c1)c1cnc2ccccc2c1)C(C)C | -0.139
23 | COCCOC(=O)N1C(=O)[C@@]2(c3cc(C#CCCO)ccc31)[C@H](c1ccccc1OCCO)N1[C@H](c3ccccc3)[C@H](c3ccccc3)OC(=O)[C@H]1[C@@H]2C(=O)Nc1nc2ccccc2s1 | 0.0927
24 | Cc1cc(C)c(C(O)C2C=CC3C(=O)NC(=O)C3N2Nc2ccc(Cl)cc2Cl)c(C)c1 (stereo unspecified) | 0.314
25 | C=C(COC)/C(=C/C[C@H](OC(=O)c1ccncc1)c1ccccc1OCCO)c1cnc2ccccc2c1 | -0.166
26 | CCOC(=O)C1=CC[C@@H](c2ccccc2C(F)(F)F)N(S(=O)(=O)c2ccc(C)cc2)[C@H]1c1ccc(C#N)cc1 | -0.581
27 | OCC1CC(c2ccccc2)=NO1 (stereo unspecified) | -0.0558
28 | CC(C)(C)OC(=O)CC[C@]1(C(=O)NCC(O)CO)N=C(c2ccc(OCCCO)cc2)O[C@H]1c1ccccc1 (stereo partly specified) | -0.886
29 | COCCOC(=O)N1C(=O)[C@@]2(c3cc(C#Cc4ccc(OC)cc4)ccc31)[C@H](c1ccccc1OCCO)N1[C@H](c3ccccc3)[C@H](c3ccccc3)OC(=O)[C@H]1[C@@H]2C(=O)N1CCCCCCC1 | -0.648
30 | O=C1C2C=CC(C(O)c3ccccc3)N(Nc3ccccc3F)C2C(=O)N1c1ccccc1 (stereo unspecified) | 0.0511
31 | CO[C@]12C=C(Br)[C@@H](C[C@@H]1c1cccc(C)c1)[C@@]1(CO1)C2=O | -0.28
32 | Cn1cccc1C(O)C1C=CC2C(=O)NC(=O)C2N1Nc1ccc(Cl)cc1Cl (stereo unspecified) | 0.532
33 | C=C(C(=O)CC[C@@H](OC(C)=O)c1ccc(CO)o1)C(C)C | 0.636
34 | COCCOC(=O)N1C(=O)[C@@]2(c3cc(C#Cc4ccc(OC)cc4)ccc31)[C@H](C(=O)Nc1nc3ccccc3s1)[C@H]1C(=O)O[C@H](c3ccccc3)[C@H](c3ccccc3)N1[C@@H]2c1ccc(O)cc1 | -0.999
35 | CCCCCCCCCCC(O)C1C=CC2C(=O)N(C)C(=O)C2N1NC(=O)OC(C)(C)C (stereo unspecified) | 1.4
36 | COC(=O)c1ccc([C@H](NC(=O)c2ccco2)[C@]2(C)C[C@H]2C2CCCCC2)cc1 | -0.229
